# Source: PubChem BioAssay
# Hits are enriched below; roughly 6.8% of the tested compounds scored in any of these assays.
# T cruzi growth: inhibitors of T. cruzi proliferation; T. cruzi beta-gal in NIH3T3, GalScreen luminescence, 90 h; inhibition, % at 8.34 µM; actives 5.9% (n = 77,000); AID 624255;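 active = mean inhibition above about 93%, with at least 55% of replicates each passing it, limit read from the data, passing the limit was not always enough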
# Pf Dd2 growth: P. falciparum Dd2 growth inhibition; SYBR Green, 72 h; active compounds read low; activity change, % at 10 µM; actives 2.3% (n = 94,000); in the data active = activity change below about -80%
# C diff HTS: inhibitors of Clostridium difficile growth. Clostridium difficile clinical isolate growth, OD600, 24 h; active compounds read low. growth activity, negative = inhibition, % at 16 µg/mL (by protocol). actives 0.25% (n = 86,000);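 active = mean growth activity at or below -80% and every replicate also at or below -80%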;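 also: 0% = DMSO wells and -100% = levofloxacin 16 µg/mL wells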
# * marks the source's active call; other numbers are inactive results; nt = not tested or not shown; ! = not active in a repeat.
SMILES,T cruzi growth,Pf Dd2 growth,C diff HTS
Cc1ccccc1S(=O)(=O)N(C)C[C@@H]1OCc2cnnn2CCCC(=O)N([C@H](C)CO)C[C@H]1C,11,14,1
C[C@H](O)C#Cc1ccc2c(c1)O[C@@H](CN(C)Cc1ccc(-c3ccccc3)cc1)[C@@H](C)CN([C@H](C)CO)S2(=O)=O,78,-42,5
Cc1ccc(S(=O)(=O)N(C)C[C@@H]2OCCCC[C@H](C)Oc3ccc(NC(=O)Nc4ccc(C(F)(F)F)cc4)cc3C(=O)N([C@@H](C)CO)C[C@@H]2C)cc1,nt,-85*,4
Cc1noc(C)c1NC(=O)Nc1ccc2c(c1)C(=O)N(C)[C@@H]1CC[C@H](CC(=O)N(C)C)O[C@@H]1CO2,26,18,-2
C[C@@H]1CN([C@H](C)CO)C(=O)c2cccc(NS(=O)(=O)c3ccccc3)c2O[C@H]1CN(C)Cc1ccc(-c2ccccc2)cc1,-87,-91*,nt
COc1ccc2c3c([nH]c2c1)[C@@H](CO)N(C(=O)Nc1ccc(F)cc1)CC31CN(Cc2ccccc2OC)C1,nt,-92*,-11
CC(=O)N1CC(=O)N2[C@H](CO)[C@H](c3ccc(-c4ccncc4)cc3)[C@@H]2C1,nt,16,0
C[C@H](CO)N1C[C@H](C)[C@@H](CN(C)CC2CCCCC2)OCCCC[C@H](C)Oc2ccc(NC(=O)Nc3ccc(C(F)(F)F)cc3)cc2C1=O,84,-41,-74
C[C@@H]1CN([C@H](C)CO)C(=O)c2cc(NS(=O)(=O)c3ccccc3)ccc2O[C@@H](C)CCCCO[C@H]1CN(C)S(=O)(=O)c1ccccc1,55,-19,nt
COc1ccc2c3c(n(C)c2c1)[C@H](CO)N(C(=O)Nc1ccc(F)cc1)CC31CCN(Cc2cccnc2)CC1,nt,-90*,3
Cc1ccc(S(=O)(=O)Nc2cccc3c2O[C@H](CN(C)S(=O)(=O)c2cn(C)cn2)[C@@H](C)CN([C@H](C)CO)C3=O)cc1,8,28,-4
CN(C)C(=O)C[C@H]1CC[C@H]2[C@@H](COC[C@H](O)CN2CC2CCCCC2)O1,-20,0,-6
O=C(NCC[C@H]1CC[C@@H](NC(=O)c2cnccn2)[C@@H](CO)O1)Nc1ccc(Cl)cc1,-11,-49,3
C[C@@H](NC(=O)C[C@H]1C[C@@H]2c3cc(NS(=O)(=O)c4ccc(F)cc4)ccc3O[C@@H]2[C@H](CO)O1)c1ccccc1,64,-99*,-10
C[C@@H]1CCCCO[C@@H](CN(C)C(=O)C2CCCCC2)[C@@H](C)CN([C@@H](C)CO)C(=O)c2cc(NS(=O)(=O)c3ccc(F)cc3)ccc2O1,70,-37,-2
C[C@@H]1CCCCO[C@@H](CN(C)C(=O)CCCN(C)C)[C@H](C)CN([C@@H](C)CO)C(=O)c2cc(NS(C)(=O)=O)ccc2O1,31,20,-3
CCCN(C)C[C@H]1Oc2ncc(C#Cc3ccc(OC)cc3)cc2C(=O)N([C@@H](C)CO)C[C@H]1C,nt,-87*,3
C/C=C/c1ccc([C@H]2[C@H]3CN(S(=O)(=O)c4cccc(C)c4)CCCCN3[C@H]2CO)cc1,86,-33,36
C[C@@H]1CN([C@@H](C)CO)C(=O)c2cc(NC(=O)CCCN(C)C)ccc2O[C@@H](C)CCCCO[C@H]1CN(C)Cc1ccccc1,32,nt,3
C[C@@H]1CN([C@@H](C)CO)C(=O)c2cccc(NC(=O)c3ccc(-c4nccs4)cc3)c2O[C@H]1CN(C)Cc1ccc(C(=O)Nc2ccccc2N)cc1,82,-93*,1
C[C@@H]1CCCCO[C@H](CN(C)C(=O)Nc2ccccc2)[C@H](C)CN([C@H](C)CO)C(=O)c2cc(NS(=O)(=O)c3cccs3)ccc2O1,7,nt,2
C[C@H]1CN([C@@H](C)CO)C(=O)Cc2cc(N(C)C)ccc2O[C@@H]1CN(C)CC1CC1,5,45,-9
Cc1ccc(S(=O)(=O)N(C)C[C@@H]2OCCCC[C@H](C)Oc3ccc(NC(=O)Nc4ccc(F)cc4)cc3C(=O)N([C@H](C)CO)C[C@H]2C)cc1,nt,-82*,nt
COc1ccc2c3c(n(C)c2c1)[C@H](CO)N(CC1CC1)CC31CCN(C(=O)CC2CC2)CC1,nt,44,nt
CC(C)C#Cc1ccc2c(c1)O[C@H](CN(C)C(=O)c1ccccc1)[C@H](C)CN([C@@H](C)CO)S2(=O)=O,98,-36,36
SMILES,T cruzi growth,Pf Dd2 growth,C diff HTS
CNC(=O)C[C@@H]1CC[C@@H]2[C@@H](COc3ccc(NC(=O)Nc4ccc(Cl)cc4)cc3C(=O)N2C)O1,8,5,0
C[C@@H]1CCCCO[C@H](CN(C)CC2CCCCC2)[C@H](C)CN([C@@H](C)CO)C(=O)c2cc(NS(C)(=O)=O)ccc2O1,-42,nt,2
CO[C@@H]1CN(C)C(=O)c2cc(NS(=O)(=O)c3cn(C)cn3)ccc2OC[C@@H](C)N(CCC(F)(F)F)C[C@@H]1C,-33,-10,2
O=C(c1ccc(F)cc1)N1CCCCN2[C@H](C1)[C@H](c1ccc(-c3ccc(F)cc3)cc1)[C@@H]2CO,93,-6,17
C[C@H](CO)N1C[C@H](C)[C@H](CN(C)Cc2ccc(C(=O)Nc3ccccc3N)cc2)Oc2ccc(NC(=O)Nc3ccc(C(F)(F)F)cc3)cc2C1=O,nt,-80*,40
C[C@@H]1CCCCO[C@H](CN(C)Cc2ccc(C(=O)O)cc2)[C@H](C)CN([C@@H](C)CO)C(=O)c2cc(NS(=O)(=O)c3cccs3)ccc2O1,-6,20,-1
O=C(C[C@@H]1CC[C@@H]2[C@H](COC[C@H](O)CN2S(=O)(=O)c2cccc(Cl)c2)O1)NCc1ccncn1,0,2,nt
CNC[C@H]1Oc2ncc(C#Cc3cccc(OC)c3)cc2C(=O)N([C@H](C)CO)C[C@H]1C,76,-83*,0
C[C@@H]1CN([C@@H](C)CO)C(=O)Cc2cc(NC(=O)Nc3ccc(C(F)(F)F)cc3)ccc2O[C@H]1CN(C)CC1CCCCC1,-25,-87*,20
Cc1ccc(S(=O)(=O)N(C)C[C@@H]2Oc3ccc(NC(=O)Cc4cn(C)c5ccccc45)cc3CC(=O)N([C@@H](C)CO)C[C@@H]2C)cc1,30,-77,0
O=C(NCC[C@H]1CC[C@@H](NC(=O)C2CC2)[C@@H](CO)O1)Nc1ccc(C(F)(F)F)cc1,15,-19,-100*
C[C@@H]1CN([C@H](C)CO)C(=O)Cc2cc(NC(=O)Nc3ccc4c(c3)OCO4)ccc2O[C@H]1CN(C)C(=O)Nc1ccc(C(F)(F)F)cc1,10,-27,2
C[C@H](NC(=O)C[C@H]1C[C@@H]2c3cc(NS(=O)(=O)c4ccc(F)cc4)ccc3O[C@@H]2[C@H](CO)O1)c1ccccc1,23,-22,-8
C[C@@H]1CN([C@@H](C)CO)C(=O)c2cccc(NC(=O)NC3CCCCC3)c2O[C@@H]1CN(C)C(=O)NC1CCCCC1,53,-34,-11
COc1cccc(S(=O)(=O)N(C)C[C@@H]2Oc3cc(C4=CCCCC4)ccc3S(=O)(=O)N([C@@H](C)CO)C[C@H]2C)c1,nt,-45,-2
CO[C@H]1CN(C)C(=O)c2ccc(NC(=O)Nc3cc(F)ccc3F)cc2OC[C@H](C)N(C)C[C@H]1C,-20,-17,nt
COc1ccc(NC(=O)N(C)C[C@@H]2Oc3c(NS(=O)(=O)c4ccc(Cl)cc4)cccc3C(=O)N([C@H](C)CO)C[C@@H]2C)cc1,42,-11,5
Cc1ccccc1-c1ccc(C2[C@@H]3CN(Cc4cccnc4)C[C@H]2N3)cc1 (stereo not given in full),nt,-90*!,-6
